Assay results from PubChem BioAssay (Tox21).
Inconclusive results are not listed. Entries that show only a call come without a potency. The source made the active and inactive calls. Unless noted, the call rests on the fitted dose curve; in most records, active means well fitted curve in the direction sought with a large enough effect in the repeat runs; inconclusive means weak or mixed curves; inactive means no such curve, though single readings can be large; an effect the other way counts as inactive or inconclusive.

Tests used:
[1] = qHTS assay for identifying genotoxic compounds that show differential cytotoxicity against isogenic chicken DT40 cell lines with known DNA damage response pathways - wild type cell line (AID 743012); further: nearly all actives have a fitted effect of over 60% in size; further: potency means the concentration at half of the fitted maximal effect
Method in brief: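 300 wt DT40 cells/well; cpd (DMSO) pintool-transferred after ~0.5 h at 37 C/5% CO2; 40 h incubation; CellTiter-Glo added, 30 min RT; luminescence read.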

[2] = qHTS assay for identifying genotoxic compounds that show differential cytotoxicity against isogenic chicken DT40 cell lines with known DNA damage response pathways - Rev3 mutant cell line (AID 743014); further: nearly all actives have a fitted effect of over 55% in size; further: potency means the concentration at half of the fitted maximal effect
[3] = qHTS assay to identify small molecule antagonists of the androgen receptor (AR) signaling pathway - cell viability counter screen (AID 743033; further: nearly all actives have a fitted effect of over 45% in size)
[4] = qHTS assay to identify small molecule antagonists of the androgen receptor (AR) signaling pathway using the MDA cell line - cell viability counter screen (AID 743041; further: nearly all actives have a fitted effect of over 45% in size)
Method in brief: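 Cytotoxicity counter screen: MDA-kb2 AR-luc cells, compound + R1881, 16 h, 37C, 0% CO2; CellTiter-Fluor added at 15.5 h, fluorescence read after 30 min.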

[5] = qHTS assay to identify small molecule antagonists of the thyroid receptor (TR) signaling pathway - cell viability counter screen (AID 743064); further: nearly all actives have a fitted effect of over 50% in size; further: potency means the concentration at half of the fitted maximal effect
Method in brief: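 Same-well viability check: GH3.TRE-Luc cells stimulated with 1 nM T3 alongside test compound for 23.5 h, followed by CellTiter-Fluor fluorescence.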

[6] = qHTS assay to identify small molecule antagonists of the thyroid receptor (TR) signaling pathway (AID 743065); further: nearly all actives have a fitted effect of over 55% in size; further: potency means the concentration at half of the fitted maximal effect
Method in brief: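 GH3.TRE-Luc rat pituitary cells (two TREs driving luciferase) were dosed with compound, then stimulated with 1 nM T3 (final) for 23.5 h at 37 C. ONE-Glo luminescence was the read-out, with CellTiter-Fluor fluorescence as the cytotoxicity counter-screen.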

[7] = tested on: thyroid hormone receptor (rat, GH3 cells); experiment: qHTS assay to identify small molecule agonists of the thyroid receptor (TR) signaling pathway (AID 743066; calls by dose curve)
[8] = qHTS assay to identify small molecule antagonists of the estrogen receptor alpha (ER-alpha) signaling pathway - cell viability counter screen (AID 743074; calls by dose curve;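 further: HEK293 cells carrying ER-alpha-UAS-bla reporter stimulated with 17beta-estradiol; nearly all actives have a fitted effect of over 45% in size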)
[9] = qHTS assay to identify small molecule antagonists of the estrogen receptor alpha (ER-alpha) signaling pathway using the BG1 cell line - cell viability counter screen (AID 743081);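 further: compound given together with 17beta-estradiol as the ER stimulus; series mostly up to about 70 µM; nearly all actives have a fitted effect of over 45% in size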
Aromatase (Homo sapiens) = Aromatase (Homo sapiens) (UniProt P11511); experiment: qHTS assay to identify aromatase inhibitors (AID 743083); further: series mostly up to about 70 µM; nearly all actives have a fitted effect of over 55% in size
Chain of Aromatase (Homo sapiens) (P11511 whole entry, looked up): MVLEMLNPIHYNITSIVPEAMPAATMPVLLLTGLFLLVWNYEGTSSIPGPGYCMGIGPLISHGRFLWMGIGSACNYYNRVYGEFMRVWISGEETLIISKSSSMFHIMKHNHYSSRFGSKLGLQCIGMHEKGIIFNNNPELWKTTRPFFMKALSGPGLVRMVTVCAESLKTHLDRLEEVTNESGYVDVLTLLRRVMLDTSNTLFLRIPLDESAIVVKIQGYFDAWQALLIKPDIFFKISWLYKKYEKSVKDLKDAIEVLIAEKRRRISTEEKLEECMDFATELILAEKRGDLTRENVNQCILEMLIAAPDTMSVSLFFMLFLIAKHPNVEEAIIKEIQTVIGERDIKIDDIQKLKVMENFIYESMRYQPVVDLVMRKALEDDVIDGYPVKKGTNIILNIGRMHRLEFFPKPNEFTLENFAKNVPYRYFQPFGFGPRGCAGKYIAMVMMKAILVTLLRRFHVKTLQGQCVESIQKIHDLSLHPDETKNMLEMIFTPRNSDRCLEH

[10] = qHTS assay for identifying genotoxic compounds that show differential cytotoxicity against isogenic chicken DT40 cell lines with known DNA damage response pathways - Rad54/Ku70 mutant cell line (AID 743015); further: nearly all actives have a fitted effect of over 60% in size
[11] = molecular target: Estrogen receptor (Homo sapiens) (UniProt P03372); experiment: qHTS assay to identify small molecule antagonists of the estrogen receptor alpha (ER-alpha) signaling pathway (AID 743069; active means well fitted curve in the direction sought with a large enough effect in the signal ratio in the repeat runs, not every such curve was filed as active; the % refers to the signal ratio)
Chain of Estrogen receptor (Homo sapiens) (P03372 whole entry, looked up): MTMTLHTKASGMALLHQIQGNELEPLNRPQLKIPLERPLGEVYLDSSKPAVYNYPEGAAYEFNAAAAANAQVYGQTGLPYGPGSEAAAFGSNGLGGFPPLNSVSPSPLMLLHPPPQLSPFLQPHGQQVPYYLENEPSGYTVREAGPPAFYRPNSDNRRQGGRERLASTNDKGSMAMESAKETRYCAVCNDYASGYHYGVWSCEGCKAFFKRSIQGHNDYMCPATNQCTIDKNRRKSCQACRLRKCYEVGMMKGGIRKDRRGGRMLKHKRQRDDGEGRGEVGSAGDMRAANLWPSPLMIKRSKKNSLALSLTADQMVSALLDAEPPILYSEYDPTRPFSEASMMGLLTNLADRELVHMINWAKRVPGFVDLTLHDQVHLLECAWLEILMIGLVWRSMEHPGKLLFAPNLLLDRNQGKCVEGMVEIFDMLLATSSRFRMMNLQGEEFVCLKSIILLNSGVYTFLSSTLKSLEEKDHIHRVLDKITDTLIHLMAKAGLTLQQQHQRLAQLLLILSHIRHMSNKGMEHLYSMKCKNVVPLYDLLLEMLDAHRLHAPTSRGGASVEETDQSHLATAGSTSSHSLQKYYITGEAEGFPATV
Method in brief: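 Beta-lactamase FRET fluorescence is read after 2 hr at room temperature with LiveBLAzer B/G substrate. Before that, ER-alpha-bla HEK293 cells sit 4 hr after plating, then receive compound plus 17beta-estradiol and incubate 18 hr at 37C.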

[12] = molecular target: Estrogen receptor (Homo sapiens) (UniProt P03372); experiment: qHTS assay to identify small molecule agonists of the estrogen receptor alpha (ER-alpha) signaling pathway using the BG1 cell line (AID 743079); further: nearly all actives have a fitted effect of over 20% in size; further: potency means the concentration at half of the fitted maximal effect
[13] = qHTS assay to identify small molecule antagonists of the estrogen receptor alpha (ER-alpha) signaling pathway using the BG1 cell line (AID 743080; calls by dose curve;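 further: BG1 cells stimulated with 17beta-estradiol alongside compound; series mostly up to about 70 µM; nearly all actives have a fitted effect of over 25% in size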)
Method in brief: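 Quantitative HTS on the Tox21 10K library: BG1 cells with endogenous ER-alpha and ERE-luciferase reporter, 17beta-estradiol stimulation, 21.5 h compound exposure, luminescence endpoint with parallel fluorescence cytotoxicity counter-read.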

[14] = molecular target: Androgen receptor (Homo sapiens) (UniProt P10275); experiment: qHTS assay to identify small molecule antagonists of the androgen receptor (AR) signaling pathway (AID 743035; active means well fitted inhibition curve with a large enough effect in the signal ratio in the repeat runs, not every such curve was filed as active; the % refers to the signal ratio)
Chain of Androgen receptor (Homo sapiens) (P10275 whole entry, looked up): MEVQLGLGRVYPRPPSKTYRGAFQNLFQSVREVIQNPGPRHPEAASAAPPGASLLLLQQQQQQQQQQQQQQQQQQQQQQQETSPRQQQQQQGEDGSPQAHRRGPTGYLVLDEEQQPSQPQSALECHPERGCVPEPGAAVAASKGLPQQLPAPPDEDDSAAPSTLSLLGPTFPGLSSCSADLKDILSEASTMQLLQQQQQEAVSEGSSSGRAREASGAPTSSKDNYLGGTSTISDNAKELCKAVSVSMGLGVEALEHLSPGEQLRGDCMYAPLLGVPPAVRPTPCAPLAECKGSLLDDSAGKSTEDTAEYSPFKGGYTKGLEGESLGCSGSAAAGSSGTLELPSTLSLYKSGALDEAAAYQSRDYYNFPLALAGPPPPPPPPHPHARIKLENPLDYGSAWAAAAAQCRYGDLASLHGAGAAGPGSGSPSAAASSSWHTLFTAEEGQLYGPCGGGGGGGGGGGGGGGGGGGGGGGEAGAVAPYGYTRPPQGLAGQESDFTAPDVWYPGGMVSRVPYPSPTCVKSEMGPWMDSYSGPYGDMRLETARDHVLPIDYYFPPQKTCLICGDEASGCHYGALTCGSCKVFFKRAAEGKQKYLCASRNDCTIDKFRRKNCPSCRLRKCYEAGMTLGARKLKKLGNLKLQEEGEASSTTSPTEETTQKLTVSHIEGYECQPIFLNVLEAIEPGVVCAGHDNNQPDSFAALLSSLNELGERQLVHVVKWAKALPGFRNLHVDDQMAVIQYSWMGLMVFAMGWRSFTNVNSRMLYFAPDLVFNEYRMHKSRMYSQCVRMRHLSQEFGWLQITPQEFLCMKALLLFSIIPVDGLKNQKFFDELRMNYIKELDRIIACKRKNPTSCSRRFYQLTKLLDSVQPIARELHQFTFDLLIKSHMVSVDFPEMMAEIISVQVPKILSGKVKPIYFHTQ
Method in brief: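 In this cell-based reporter screen, compounds were tested in concentration series against R1881-activated HEK293 cells expressing beta-lactamase under UAS control; after 16 h at 37C, FRET substrate was added and fluorescence read 2 h later.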

[15] = molecular target: Androgen receptor (Homo sapiens) (UniProt P10275); experiment: qHTS assay to identify small molecule agonists of the androgen receptor (AR) signaling pathway using the MDA cell line (AID 743040; further: nearly all actives have a fitted effect of over 20% in size; further: potency means the concentration at half of the fitted maximal effect)
Method in brief: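 Luciferase read-out, ONE-Glo, 30 min RT. Cells: MDA-kb2 AR-luc, MMTV promoter with AR and GR response elements. Compound exposure 16 h, 37C, 0% CO2, after 5 h pre-incubation. qHTS agonist mode.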

[16] = molecular target: Androgen receptor (Homo sapiens) (UniProt P10275); experiment: qHTS assay to identify small molecule antagonists of the androgen receptor (AR) signaling pathway using the MDA cell line (AID 743042; further: nearly all actives have a fitted effect of over 55% in size)
Method in brief: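 MDA-kb2 breast carcinoma cells carrying MMTV-luciferase (AR/GR responsive) were co-treated with compounds and the agonist R1881 for 16 h at 37C. Inhibition read as ONE-Glo luminescence; CellTiter-Fluor fluorescence measured in parallel for cytotoxicity.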

[17] = molecular target: Estrogen receptor (Homo sapiens) (UniProt P03372); experiment: qHTS assay to identify small molecule agonists of the estrogen receptor alpha (ER-alpha) signaling pathway (AID 743075; calls by dose curve;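 further: HEK293 GripTite cells with ER-alpha and UAS-driven beta-lactamase reporter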)

Structure (SMILES) | Potency [1] | Potency [2] | outcome [3] | Potency [4] | Potency [5] | Potency [6] | outcome [7] | Potency [8] | outcome [9] | outcome (Aromatase (Homo sapiens)) | Potency [10] | Potency [11] | Potency [12] | Potency [13] | Potency [14] | Potency [15] | outcome [16] | Potency [17]
O=Cc1cccc(Br)c1 | inactive | inactive | inactive | inactive | inactive | inactive | inactive | inactive | inactive | inactive |  |  |  |  |  |  |  | 
CC(C)(C)C(=O)c1ccccc1 | inactive | inactive | inactive |  |  | inactive | inactive | inactive | inactive | inactive | inactive | inactive | 61.1 µM (active) |  |  |  |  | 
O=C1c2ccccc2C(=O)c2cc(O)ccc21 | inactive |  | inactive | inactive | inactive | inactive | inactive | inactive |  | inactive |  |  |  |  |  |  |  | 
NC(N)=NCCN1CCCCCCC1 |  |  | inactive |  | inactive | inactive | inactive | inactive | inactive | inactive |  |  |  | inactive |  |  |  | 
CC(=O)N1C[C@H](O)C[C@H]1C(=O)O | inactive |  | inactive | inactive | inactive | inactive | inactive | inactive | inactive | inactive | inactive |  | 10.6 µM (active) | inactive | inactive | 26.6 µM (active) | inactive | 
O=C(O)Cc1csc(-c2ccc(Cl)cc2)n1 | inactive | inactive |  | inactive | inactive | inactive | inactive | inactive | inactive | inactive | inactive |  | inactive | inactive | inactive | inactive | inactive | inactive
COc1cc(-c2ccc(=O)[nH]n2)ccc1OC(F)F | inactive |  | inactive | inactive | inactive | inactive | inactive | inactive | inactive | inactive | inactive |  |  |  |  |  |  | inactive
c1ccc2sc(SN3CCOCC3)nc2c1 |  | inactive | inactive |  | inactive | inactive | inactive | inactive | inactive | inactive |  |  |  |  |  |  |  | 
CC(C)(N)C#N | inactive | inactive | inactive | inactive | inactive | inactive | inactive | inactive | inactive | inactive |  | inactive | inactive |  |  |  |  | inactive
NCCCC(N)(C(=O)O)C(F)F (stereo unspecified) | inactive | inactive | inactive | inactive | inactive |  | inactive | inactive | inactive |  | inactive |  |  |  |  |  |  | 
CC(C)(C#N)Nc1nc(Cl)nc(NC2CC2)n1 | inactive | inactive | inactive | inactive | inactive | inactive | inactive | inactive | inactive | inactive | inactive |  |  |  |  |  |  | 
Nc1ccncc1N | inactive |  | inactive | inactive | inactive | inactive | inactive | inactive | inactive | inactive |  |  |  |  |  |  |  | 
Nc1ccn([C@@H]2O[C@H](CO)[C@@H](O)[C@@H]2O)c(=O)n1 | 0.0611 µM (active) | 0.0433 µM (active) | inactive | inactive | 0.217 µM (active) | 0.077 µM (active) | inactive | inactive | inactive | inactive |  |  | 24.3 µM (active) |  |  |  |  | inactive
CC(=O)c1ccc2ccccc2c1 | inactive |  | inactive | inactive | inactive | inactive | inactive | inactive | inactive | inactive | inactive |  | inactive |  |  |  |  | inactive
CCC(=O)OCc1ccccc1 |  | inactive | inactive | inactive | inactive | inactive | inactive | inactive | inactive | inactive | inactive |  |  |  |  |  |  | 
O=C(O)CC(C(=O)O)S(=O)(=O)O (stereo unspecified) | 68.6 µM (active) | 61.1 µM (active) | inactive | inactive | inactive | inactive | inactive | inactive | inactive | inactive |  |  | inactive | inactive |  |  |  | inactive

Structure (SMILES) | Potency [1] | Potency [2] | outcome [3] | Potency [4] | Potency [5] | Potency [6] | outcome [7] | Potency [8] | outcome [9] | outcome (Aromatase (Homo sapiens)) | Potency [10] | Potency [11] | Potency [12] | Potency [13] | Potency [14] | Potency [15] | outcome [16] | Potency [17]
Cc1ccccc1N=C(N)N=C(N)N |  | inactive | inactive |  | inactive | inactive | inactive | inactive | inactive | inactive | inactive |  |  |  |  |  |  | 
CN(C)C(=O)Oc1ccc[n+](C)c1 | inactive | inactive | inactive | inactive |  |  |  | inactive | inactive | inactive | inactive |  | 26.6 µM (active) | inactive |  |  |  | inactive
CO/N=C(\C(=O)N[C@@H]1C(=O)N2C(C(=O)O)=C(CSc3nc(=O)c(O)nn3C)CS[C@H]12)c1csc(N)n1 | inactive | inactive | inactive | inactive | inactive |  | inactive | inactive | inactive | inactive | inactive | inactive |  | inactive |  |  |  | inactive
CCCCCCC1CCC(=O)O1 (stereo unspecified) |  | inactive | inactive |  | inactive | inactive | inactive | inactive | inactive | inactive | inactive | inactive | inactive | inactive |  |  |  | inactive
O=CN(CCO)CCO | inactive | inactive | inactive | inactive | inactive | inactive | inactive | inactive | inactive | inactive | inactive |  |  |  |  |  |  | 
NC(=O)N[C@@H](CCC(=O)O)C(=O)O | inactive | inactive | inactive | inactive | inactive | inactive | inactive | inactive | inactive |  | inactive |  |  |  |  |  |  | 
O=S(=O)(O)c1cccc2c(S(=O)(=O)O)cccc12 | inactive | inactive | inactive | inactive | inactive |  | inactive | inactive |  | inactive |  |  |  |  |  |  |  | 
O=[N+]([O-])c1ccc(/C=N\O)o1 |  |  | inactive | inactive | inactive | inactive | inactive | inactive | inactive | inactive |  | inactive | inactive | inactive |  |  |  | inactive
OCCCCCO | inactive |  | inactive | inactive | inactive | inactive | inactive | inactive | inactive | inactive | inactive | inactive | 40.3 µM (active) | inactive |  |  |  | inactive
Clc1cc(Cl)cc(Cl)c1 | inactive | inactive | inactive | inactive | inactive |  |  | inactive | inactive | inactive |  | inactive | inactive |  |  |  |  | inactive
CCCCCCCCCCOc1cc2c(=O)c(C(=O)OCC)c[nH]c2cc1OCC | inactive | inactive | inactive | inactive | inactive | inactive | inactive | inactive | inactive | inactive | inactive |  | inactive | inactive |  |  |  | inactive
N[C@@H](CCC(=O)O)C(=O)O | inactive | inactive | inactive | inactive | inactive |  | inactive | inactive | inactive | inactive | inactive | inactive | inactive | inactive |  |  |  | inactive
CO[C@@]1(NC(=O)C(C(=O)O)c2ccc(O)cc2)C(=O)N2C(C(=O)O)=C(CSc3nnnn3C)CO[C@@H]21 (stereo partly specified) | inactive | inactive | inactive | inactive | inactive |  |  | inactive |  | inactive | inactive |  | inactive | inactive |  |  |  | inactive
CC(C)CC(C)(N)C#N (stereo unspecified) | inactive | inactive | inactive | inactive | inactive | inactive | inactive | inactive | inactive | inactive | inactive |  |  |  |  |  |  | 
CCNS(=O)(=O)c1ccc(C)cc1 | inactive | inactive | inactive | inactive | inactive | inactive | inactive | inactive | inactive | inactive |  |  | inactive | inactive |  |  |  | inactive
